# Shown are actives, neighbours in structure and some others; about 10% of the full set was active somewhere.
# CtBP-E1A inh = qHTS Assay for Inhibitors of the CtBP/E1A Interaction; CtBP / adenovirus E1A interaction (AlphaScreen); AlphaScreen GST-E1A/His-CtBP binding, 1536-well; stronger effect = lower value; activity change, % (test concentration not listed); actives 0.49% (n = 340,000); AID 651724, 2012; in the data active = activity change below about -65%; inconclusive = mostly about -30% to -63%; also: % is scaled to controls: 0 for no effect and ±100 for the full control effect
#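 AlphaScreen with 125 nM GST-E1A and 125 nM His-CtBP (5X stocks) in Tris pH 8.0, 300 mM NaCl, BSA, Tween 20, TCEP. Compounds preincubated 2 h at 37 deg C, then glutathione donor/nickel acceptor beads added for 1 h at 37 deg C in dark.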
# G9a inh = qHTS Assay for Inhibitors of Histone Lysine Methyltransferase G9a. G9a H3K9 monomethylation, AlphaScreen, 2 h. AID 504332, 2011. actives 8.8% (n = 350,000). Potency, µM (series often up to 102 µM), for the others: at the highest dose activity, negative = inhibition, actives largely listed as inhibitors; also: potency is read from the fitted curve at half-maximal effect; % is scaled to controls: 0 for no effect and ±100 for the full control effect; nearly all actives have a fitted effect of over 75% in size
#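 G9a (20 nM) preincubated 15 min RT with compounds, then 500 nM biotinylated H3K9 peptide and 20 uM SAM added; 2 h RT reaction. Monomethyl-H3K9 product detected by AlphaScreen with anti-H3K9me1 antibody, streptavidin donor and anti-rabbit IgG acceptor beads.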
# BAZ2B inh = qHTS Assay for Inhibitors of BAZ2B | Bromodomain adjacent to zinc finger domain protein 2B (Homo sapiens), Q9UIF8 | AlphaScreen BAZ2B-H3K14Ac peptide displacement | Potency, µM (series often up to 114 µM), without a hit: at the highest dose activity change, negative = inhibition, usual class: inhibitors | actives 4.4% (n = 360,000) | AID 504333, 2011; also: potency is read from the fitted curve at half-maximal effect; % is scaled to controls: 0 for no effect and ±100 for the full control effect; nearly all actives have a fitted effect of over 60% in size
#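 AlphaScreen displacement: compounds (up to 110uM) incubated 30 min at room temperature with a preformed 50 nM BAZ2B/50 nM biotinylated H3K14Ac peptide complex in PBS pH 7.4 with Tween-20. Donor and acceptor beads at 10 ug/mL final added, 20 min light-protected before reading.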
# JMJD2A Tudor = qHTS Assay for Inhibitors of JMJD2A-Tudor Domain; actives 4.4% (n = 390,000); Potency, µM (highest dose often 114 µM), without a hit: at the highest dose activity change, negative = inhibition, hits mostly inhibitors; AlphaScreen JMJD2A-Tudor / H3K4me3 peptide binding; Lysine-specific demethylase 4A (Homo sapiens), O75164; also: potency is read from the fitted curve at half-maximal effect; % is scaled to controls: 0 for no effect and ±100 for the full control effect; nearly all actives have a fitted effect of over 50% in size
# HP1b chromo inh = HTS for Inhibitors of HP1-beta Chromodomain Interactions with Methylated Histone Tails. Chromobox protein homolog 1 (Homo sapiens), P83916. AlphaScreen HP1-beta / biotin-H3K9me3 peptide binding. Potency, µM (titrated, usually from 114 µM), for the others: top-dose activity change, negative = inhibition, actives largely listed as inhibitors. actives 0.56% (n = 390,000); also: potency is read from the fitted curve at half-maximal effect; nearly all actives have a fitted effect of over 70% in size
#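 HP1-beta protein (50 nM final) preincubated 30 min at room temperature with biotinylated H3(1-18)K9me3 peptide (50 nM) in PBS pH 7.4, 0.01% Tween-20, then compound added for 30 min. AlphaScreen streptavidin donor/nickel chelate acceptor beads (10 ug/mL final), 30 min dark, luminescence read.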
# Six1-Eya2 inh = qHTS Assay for Inhibitors of the Six1/Eya2 Interaction | Homeobox protein SIX1 (Homo sapiens) + Protein phosphatase EYA2 (Homo sapiens), … | AlphaScreen GST-Six1/His-Eya2 binding, biochemical; stronger effect = lower value | activity change, % (no concentration beside the values) | actives 0.56% (n = 360,000); in the data active = activity change below about -65%; inconclusive = mostly about -30% to -63%; also: % is scaled to controls: 0 for no effect and ±100 for the full control effect
# Target sequence (O00167 whole entry, looked up): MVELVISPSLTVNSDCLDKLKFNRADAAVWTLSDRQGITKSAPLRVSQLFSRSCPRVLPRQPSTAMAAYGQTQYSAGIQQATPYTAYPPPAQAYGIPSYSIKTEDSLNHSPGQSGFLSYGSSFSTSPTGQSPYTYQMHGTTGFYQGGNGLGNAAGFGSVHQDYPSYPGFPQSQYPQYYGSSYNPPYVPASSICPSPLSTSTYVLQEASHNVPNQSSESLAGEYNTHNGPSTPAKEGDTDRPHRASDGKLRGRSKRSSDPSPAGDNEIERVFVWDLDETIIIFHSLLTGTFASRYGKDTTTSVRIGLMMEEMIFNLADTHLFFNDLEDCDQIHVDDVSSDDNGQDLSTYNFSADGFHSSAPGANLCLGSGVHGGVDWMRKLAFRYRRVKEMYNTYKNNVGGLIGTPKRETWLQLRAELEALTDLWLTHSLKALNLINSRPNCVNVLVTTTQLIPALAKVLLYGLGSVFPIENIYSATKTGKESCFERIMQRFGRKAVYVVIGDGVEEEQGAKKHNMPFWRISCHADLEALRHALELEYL
# Target sequence (Q15475 whole entry, looked up): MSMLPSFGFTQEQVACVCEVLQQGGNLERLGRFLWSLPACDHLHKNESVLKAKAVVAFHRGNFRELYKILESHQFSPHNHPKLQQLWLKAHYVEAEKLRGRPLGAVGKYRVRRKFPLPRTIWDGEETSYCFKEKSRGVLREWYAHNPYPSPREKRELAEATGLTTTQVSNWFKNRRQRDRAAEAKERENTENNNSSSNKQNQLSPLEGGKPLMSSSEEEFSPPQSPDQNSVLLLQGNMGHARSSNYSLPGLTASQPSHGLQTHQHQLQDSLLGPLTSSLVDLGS
#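 GST-Six1 + His-Eya2 (5X stock: 250/500 nM); Tris pH 8.0, 300 mM NaCl, 0.05% BSA, 0.02% Tween 20; GSH donor/Ni acceptor beads; 1 h 37 °C dark; AlphaScreen readout.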
# Numbers without * were called inactive; ? = inconclusive; . = no result given; [ ] = another dose, or the depositor's remark. Unless noted, calls follow the shape of the dose curve; as a rule, active = well fitted inhibition curve with a large enough effect; inconclusive = small, poorly fitted or top-dose-only effect; inactive = no such curve, though single readings can be large or run the other way.
SMILES,CtBP-E1A inh,G9a inh,BAZ2B inh,JMJD2A Tudor,HP1b chromo inh,Six1-Eya2 inh
Cc1ccc(C(CNS(=O)(=O)c2ccc(F)cc2)N2CCN(C)CC2)cc1 (configuration not stated),7.9,-24.3%,7.9%,3.4%,19.5%,-3.4
O=C(Nc1ccc(Cl)cc1)Nc1ccccc1Sc1ncc([N+](=O)[O-])s1,-12.7,.,28.2µM*,?,7.8%,-26.7
CC(=O)N1CCOc2ccc(S(=O)(=O)N3CCC(C)CC3)cc21,1.9,3.7%,?,-5.5%,55.3%,3.5
CN1C(=O)/C(=N\OC(=O)c2ccccc2Cl)c2ccccc21,.,?,?,-9.0%,49.3%,3.8
Cc1ccc(C2CC(=O)N3CN(Cc4ccco4)CSC3=C2C#N)cc1 (configuration not stated),-0.9,?,-7.5%,56.2µM*,?,-0.9
CCc1ccc(CNc2ccc(O)cc2)cc1,?,?,39.8µM*,56.2µM*,-86.1%,-26.8
COc1ccc(C(=O)CSc2nnc(-c3ccco3)c(-c3ccco3)n2)cc1,?,8.91µM*,20µM*,22.4µM*,?,?
Cn1nc(C(C)(C)C)cc1C(=O)Sc1cccc(Br)c1,3.7,298.1%,89.8%,56.2%,128.3%,13.4
N=C(CC(O)COc1ccccc1-c1ccccc1)N1CCCCC1 (configuration not stated),.,23.8%[59 µM],.,.,.,.
O=C1C(=O)N(CCN2CCOCC2)C(c2cccc(Cl)c2)/C1=C(\O)c1ccc2c(c1)OCCO2 (configuration not stated),7.0,35.5µM*,?,-16.3%,4.6%,3.9
COc1ccc(C(=O)/C=C/c2ccc(OC)c(Cn3nnc4ccccc43)c2)cc1,-2.5,20.7%[59 µM],-34.2%,-25.3%,7.1%,0.1
CCOC(=O)CSc1nc(-c2ccccc2)ns1,69.4,8.91µM*,193.4%,98.2%,85.9%,64.4
O=c1cc(-c2ccc(O)c(O)c2)oc2ccc3ccccc3c12,-0.4,56.2µM*,?,-24.1%,-16.9%,-1.7
O=C(CN1C(=O)/C(=C/c2ccco2)SC1=S)NC1CCS(=O)(=O)C1 (configuration not stated),?,39.8µM*,?,?,-34.2%,?
COc1cccc(C(=O)N/N=C/c2ccc(Oc3ccc([N+](=O)[O-])cn3)c(OC)c2)c1,-8.3,?,-33.0%,-34.4%,-12.7%,-14.8
O=C(Cn1cc(COc2c(F)c(F)cc(F)c2F)nn1)c1ccc(O)cc1,4.8,.,.,39.8µM*,64.1%,4.5
CSc1oc(-c2ccc(F)cc2)nc1S(=O)(=O)c1ccccc1,7.9,?,1.6%,-2.3%,34.7%,2.4
Cc1[nH]nc2c1/C(=N\O)CCC2,0.3,-2.3%,-25.2%,-10.9%,6.3%,7.0
O=C(C1CCN(Cc2ccccc2)CC1)N1CCN(C/C=C/c2ccccc2)CC1,-6.5,14.1µM*,?,?,?,-1.9
CCCn1nc(NC(=O)c2ccco2)c2cc3ccc(C)cc3nc21,22.0,16.8%[2.33 µM],4.4%,7.7%,45.0%,32.2
O=C(Nc1cccc(F)c1)c1ccc(-c2ccccc2C(F)(F)F)o1,.,44.7µM*,2.1%,.,.,.
CCC(CC)C(=O)Nc1ccccc1C(=O)OCc1cc(=O)n2nc(C3CCCCC3)sc2n1,.,10.5%[59 µM],-7.7%,-5.0%,39.9%,.
N#Cc1c(N)sc(=S)c2c1CCCCC2,-5.8,4.47µM*,50.1µM*,44.7µM*,-49.0%,-19.9
Cn1c(=O)c2c(nc(CN3CCN(C(=O)c4ccco4)CC3)n2Cc2cccc(Cl)c2)n(C)c1=O,?,?,.,-9.0%,34.8%,?
CCCS(=O)(=O)NC(=O)C1(C)CCCN(C(=O)c2c(OC)cccc2OC)C1 (configuration not stated),-18.5,.,.,.,.,6.9
SMILES,CtBP-E1A inh,G9a inh,BAZ2B inh,JMJD2A Tudor,HP1b chromo inh,Six1-Eya2 inh
CCCCCCCCn1c2c(c(=N)c3ccccc31)CCC2,1.4,-26.1%,-1.5%,-17.3%,7.6%,0.6
COC(=O)c1ccc(NC(CC(C)C)C(=O)OC)c([N+](=O)[O-])c1 (configuration not stated),4.7,39.8µM*,?,?,-13.5%,-25.4
Cc1ccc([N+](=O)[O-])cc1N=C(c1ccc([N+](=O)[O-])cc1)N1CCOCC1,-2.4,-18.8%[59 µM],?,79.4µM*,?,-14.3
Cc1ccccc1SCC(=O)OCC(=O)N(C)c1c(N)n(Cc2ccccc2)c(=O)[nH]c1=O,10.2,10µM*,-22.8%,-8.3%,21.3%,0.2
Cc1ccc(S(=O)(=O)N2CCN(Cc3ccccc3)CC2)s1,-12.9,?,8.8%,3.0%,36.9%,-18.2
Brc1ccc(-c2cn3nc4c(nc3n2)CCCC4)cc1,27.1,?,9.9%,-6.8%[11.4 µM],70.3%,14.0
O=C(COC(=O)c1ccccc1F)NC1CCCC1,5.3,11.7%[0.501 µM],-0.7%,-0.7%,18.5%,-0.1
CN1CCN(C(c2ccc(C(F)(F)F)cc2)c2cc(Cl)c3cccnc3c2O)CC1 (configuration not stated),.,11.2µM*,39.8µM*,.,.,.
CC1CCN(C(=O)CSc2nnc(Cc3cccn3C)n2-c2ccc(F)cc2)CC1,-1.7,?,-34.1%,?,-10.9%,-7.4
Cc1ccccc1NC(=O)COC(=O)c1ccc(S(=O)(=O)N2CCCC2)cc1,-0.8,-14.7%[12.7 µM],-8.2%,10.8%,34.6%,3.3
Cc1ccc2nc3c(nc2c1C)CCCC3,-8.1,38.8%[0.501 µM],10.1%,-6.1%,12.5%,1.4
Cc1ccc(-c2cc(-c3ccccc3)c(C#N)c(N)n2)o1,8.2,2.82µM*,?,?,?,17.6
CCOC(=O)COc1ccc(C)cc1C(=O)c1ccn2nc(-c3ccc(F)cc3)cc2n1,.,6.5%[59 µM],-3.1%,3.7%,45.0%,.
Cc1cc2c(cc1NS(=O)(=O)c1ccc(Br)cc1)n(C)c(=O)c(=O)n2C,.,12.3%[59 µM],-7.2%,-4.3%,0.2%,.
Cc1c(NC(=O)/C(C#N)=C/c2cccs2)c(=O)n(-c2ccccc2)n1C,.,23.3%[59 µM],-1.6%,-7.5%,51.8%,-0.6
C#CCOCCOCCOCCNc1nc(N2CCN(C(=O)[C@H]([C@@H](C)CC)n3cc([C@@H](N)CO)nn3)CC2)nc(N2CCN(C(=O)[C@H](CCCCN)n3cc([C@@H](N)CC(C)C)nn3)CC2)n1,-21.6,?,79.4µM*,50.1µM*,44.0%,-17.9
CCc1ccc(C2(C)SC(NC(C)=O)=NN2C(C)=O)cc1 (configuration not stated),2.3,-18.9%[59 µM],10.9%,-12.6%,22.4%,1.4
